Results published in PubChem BioAssay (Tox21).
Inconclusive results are not listed. Values without a mark were called inactive. Activity calls are given as the source filed them. Calls follow the shape of the full dose curve.

Assay: p53 small molecule agonists, cell-based qHTS assay with human liver microsomes: qHTS cell viability counter screen (AID 1963579); also: nearly all actives have a fitted effect of over 45% in size
Conditions: p53RE-bla HCT-116 viability, ATP luminescence, 16 h, HLM; series mostly up to 66 µM; activity change, negative = cytotoxicity: at the top concentration
Excerpt: National Center for Advancing Translational Sciences [NCATS]
Division of Preclinical Innovation [DPI]
U.S. Environmental Protection Agency [EPA]
National Institutes of Environmental Health Sciences [NIEHS]
National Toxicology Program [NTP]
U.S. Food and Drug Administration [FDA]
p53, a tumor suppressor protein, is activated following cellular insult, including DNA damage and other cellular stresses. The activation of p53 regulates cell fate by inducing DNA repair, cell cycle arrest, apoptosis, or cellular senescence. The activation of p53, therefore, is a good indicator of DNA damage and other cellular stresses. […] The activation of the reporter gene under culture conditions can be detected by fluorescence intensity. This cell line was used to screen the Tox21 10K compound library in the condition of presence of human liver microsomes and to identify agonists that activate the p53 signaling pathway after in vitro metabolic activation (Ooka et al., Archive of Toxicology 96:1975-1987, 2022).
Tox21 Assay Protocol Summary:
The p53RE-bla cells were dispensed at 4,000cells/3ul/well in 1536-well black-clear bottom plates. After the assay plates were incubated at 37 C, 5% CO2 incubator for 5 hours, 23 nL of compounds dissolved in DMSO, positive controls or DMSO only was transferred to the assay plate. Following compound addition, 3 uL of human liver microsomes (XenoTech, Kansas City, KS) at final concentration of 0.5 mg/mL and 1uL of B-Nicotinamide adenine dinucleotide 2'-phosphate (NADPH) at final concentration of 0.5 mg/mL were transferred to the assay plate. The plates were incubated at 37 C for 16 hours. 1 uL of LiveBLAzer detection mixture was added to each well and the plates were incubated at room temperature in the dark for 2 h. Fluorescence intensity at 460 and 530 nm emission and 405 nm excitation were measured by an Envision plate reader. For cell viability readout that measures cytotoxicity, 4 ul/well of CellTiter-Glo reagent was added into the assay plates using a Flying Reagent Dispenser. After 30 min incubation at room temperature, the luminescence intensity in the plates was measured using a ViewLux plate reader.
% is scaled to controls: 0 for no effect and ±100 for the full control effect; potency is read from the fitted curve at half-maximal effect.

Row | SMILES | Potency | activity change, negative = cytotoxicity
1 | ClC1=C(Cl)C2(Cl)C(CBr)CC1(Cl)C2(Cl)Cl (stereo not given) | inactive | 
2 | N#Cc1c2ccccc2cc2ccccc12 |  | -0.574%
3 | CCN(CC)CCOC(=O)C(O)(c1ccccc1)c1ccccc1 |  | 1.05% [at 30.3 µM]
4 | N#Cc1c[nH]cc1-c1cccc2c1OC(F)(F)O2 |  | 17.1%
5 | CCOP(=O)(OCC)Oc1nc(Cl)c(Cl)cc1Cl |  | -2.92%
6 | C1=CCC=C1 |  | -0.146%
7 | CCOC(=O)c1cn2nc(OP(=S)(OCC)OCC)cc2nc1C |  | -10.9%
8 | CCOC(=O)NC(=S)Nc1ccccc1NC(=S)NC(=O)OCC |  | 8.16%
9 | CSc1ccc(C(=O)C(C)(C)N2CCOCC2)cc1 |  | -4.84%
10 | [Cl][Sn]([Cl])([Cl])[Cl] |  | 0.457%
11 | O=S(=O)(c1ccc(Cl)cc1)c1ccc(Cl)cc1 |  | 1.48%
12 | CCCCOC(=O)c1ccccc1N |  | -18.6%
13 | C[C@]12C=CC(=O)C=C1CC[C@@H]1[C@@H]2CC[C@@]2(C)[C@H]1CC[C@]2(C)O |  | -2.48% [at 30.3 µM]
14 | CCS(=O)(=O)CCSP(=O)(OC)OC |  | 1.47%
15 | N#CC(C#N)=NNc1cccc(Cl)c1 | 5.13 µM (active) | 
16 | CC1CCCC1 |  | -3.9%
17 | ClC(Cl)C(Cl)Cl |  | 5.13%
18 | CNC(C)Cc1ccc2c(c1)OCO2 (stereo not given) |  | 16.5%
19 | C[C@@H]1CC2=CC(=O)CC[C@@H]2[C@H]2CC[C@@]3(C)[C@@H](CC[C@]3(C)O)[C@@H]21 |  | -2.69% [at 30.3 µM]
20 | CC(C)N(Cc1ccccc1)C(=O)C(C)(C)C |  | 4.2%

Row | SMILES | Potency | activity change, negative = cytotoxicity
21 | CC(C)CCCCCCCOC(=O)c1ccccc1C(=O)OCCCCCCCC(C)C |  | -5.49%
22 | CNCC(=O)c1ccc(O)c(O)c1 |  | 5.91% [at 30.3 µM]
23 | O=C(O)c1ccc2[nH]cc(CCCCN3CC=C(c4ccccc4)CC3)c2c1 |  | -0.251% [at 30.3 µM]
24 | O=C(N[C@H]1N=C(c2ccccc2F)c2cccc3c2N(CC3)C1=O)c1cc2ccccc2[nH]1 |  | 0.336% [at 30.3 µM]
25 | CCc1ccccc1N |  | -0.221%
26 | Oc1c(Cl)c(Cl)cc(Cl)c1Cl |  | -3.77%
27 | O=c1[nH]c(Cl)c(Cl)cc1Cl |  | -14.8%
28 | O=C(NC(=O)c1c(F)cccc1F)Nc1cc(Cl)c(OC(F)(F)C(F)F)c(Cl)c1 |  | -1.46%
29 | O=[N+]([O-])c1ccc(Nc2ccccc2)cc1 | inactive | 
30 | CCOC1Oc2ccc(OS(C)(=O)=O)cc2C1(C)C (stereo not given) |  | -1.02%
31 | CC1(C)C(C(=O)OC(C#N)c2cccc(Oc3ccccc3)c2)C1(C)C (stereo not given) |  | -5.04%
32 | Cc1ncc(C[n+]2csc(CCO)c2C)c(N)n1 |  | 5.41%
33 | CC(=O)NNc1ccccc1 |  | 6.32%
34 | CC(Cc1ccccc1)NCCn1cnc2c1c(=O)n(C)c(=O)n2C (stereo not given) |  | 0.429%
35 | FC(Cl)(Cl)C(F)(Cl)Cl |  | -3.54%
36 | CCC1(c2cccc(O)c2)CCCCN(C)C1 (stereo not given) |  | 8.39% [at 30.3 µM]
37 | CN[C@@H](C)[C@H](O)c1ccccc1 |  | 15.2% [at 30.3 µM]
38 | C=CCOC(=O)c1ccccc1N |  | -18.2%
39 | CC(C)CC#N |  | -0.739%
40 | Oc1ccc(Cl)c(Cl)c1Cl |  | -25.7%
